Data: PubChem BioAssay (Tox21)
Several values for one entry are separate records, joined by “and”; a condition that tells them apart may be missing. Equal values may be shown once. Results filed as inconclusive are left out. Activity calls are given as the source filed them. The call rests on the fitted dose curve; in most records, active means well fitted curve in the direction sought with a large enough effect in the repeat runs; inconclusive means weak or mixed curves; inactive means no such curve, though single readings can be large; an effect the other way counts as inactive or inconclusive.

Legend:
[1] = Caspase-3/7 induction in HepG2 cells by small molecules, qHTS assay (AID 1346978); further: nearly all actives have a fitted effect of over 15% in size; further: potency means the concentration at half of the fitted maximal effect
Method in brief: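 Wild-type HepG2 cells, 2,000/well, settled 5 hr at 37 C and 5% CO2, then compound-treated for 17 hr; caspase-3/7 activity read by luminescent Caspase-Glo 3/7 after 30 min at room temperature.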

[2] = Caspase-3/7 induction in CHO-K1 cells by small molecules, qHTS cell viability counter screen (AID 1346979); further: nearly all actives have a fitted effect of over 35% in size; further: potency means the concentration at half of the fitted maximal effect
Method in brief: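 Cytotoxicity counter screen: CellTiter-Fluor added to compound-treated wild-type CHO-K1 cells at 16 h (37C, 5% CO2), fluorescence measured 1 h later; same wells as caspase-3/7 measurement.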

[3] = Caspase-3/7 induction in CHO-K1 cells by small molecules, qHTS assay (AID 1346980); further: nearly all actives have a fitted effect of over 15% in size
Method in brief: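 Wild-type CHO-K1 cells exposed to compounds for 17hr at 37 C, 5% CO2. Caspase-3/7 activity then measured by Caspase-Glo 3/7 luminescence after 30min at room temperature.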

[4] = Caspase-3/7 induction in HepG2 cells by small molecules, qHTS cell viability counter screen (AID 1346981); further: nearly all actives have a fitted effect of over 30% in size; further: potency means the concentration at half of the fitted maximal effect
Method in brief: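 Treatment of HepG2 cells with DMSO-delivered compounds ran 16 hr at 37 C following a 5-hr pre-incubation of 2,000 cells/well. CellTiter-Fluor fluorescence, read after 1 hr, served as the viability measure in a qHTS format.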

[5] = molecular target: Cytochrome P450 2C19 (Homo sapiens) (UniProt P33261); assay: Cytochrome P450 Family 2 Subfamily C Member 19 (CYP2C19) small molecule antagonists: luciferase reporter qHTS assay (AID 1671197); further: nearly all actives have a fitted effect of over 65% in size; further: potency means the concentration at half of the fitted maximal effect
Method in brief: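 First, compounds are pinned into enzyme-substrate mix and held 10 min at room temperature. Second, NADPH regeneration solution is added and plates incubate 1 h at 37C. Third, detection reagent is added and luminescence read after 20 min.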

[6] = molecular target: Cytochrome P450 2C9 (Homo sapiens) (UniProt P11712); assay: Cytochrome P450 Family 2 Subfamily C Member 9 (CYP2C9) small molecule antagonists: luciferase reporter qHTS assay (AID 1671198); further: nearly all actives have a fitted effect of over 50% in size; further: potency means the concentration at half of the fitted maximal effect
Method in brief: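 P450-Glo proluciferin substrate with CYP2C9 enzyme; 10 min RT preincubation, then NADPH regeneration 1 h at 37C; luciferin detection reagent 20 min RT, luminescence in relative luminescence units.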

[7] = molecular target: Cytochrome P450 1A2 (Homo sapiens) (UniProt P05177); assay: Cytochrome P450 Family 1 Subfamily A Member 2 (CYP1A2) small molecule antagonists: luciferase reporter qHTS assay (AID 1671199); further: nearly all actives have a fitted effect of over 50% in size; further: potency means the concentration at half of the fitted maximal effect
Method in brief: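 Read-out is luminescence from luciferin detection reagent (20 min) proportional to CYP1A2 activity; compounds in DMSO preincubated 10 min with enzyme and proluciferin substrate, then NADPH regeneration solution, 1 h, room temperature.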

[8] = molecular target: Voltage-gated inwardly rectifying potassium channel KCNH2 (Homo sapiens) (UniProt Q12809); assay: Human Ether-a-go-go-Related Gene (hERG) channel small molecule antagonists: fluorescence cell-based qHTS assay (AID 1671200); further: nearly all actives have a fitted effect of over 50% in size; further: potency means the concentration at half of the fitted maximal effect
Method in brief: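 Thallium flux as potassium surrogate: FluxOR II dye loaded 1 h at room temperature into hERG-expressing U2OS cells, then stimulus buffer added after 10 min. Kinetic 480 nm excitation/540 nm emission read, 2 min.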

[9] = molecular target: Nuclear receptor subfamily 1 group I member 2 (Rattus norvegicus) (UniProt Q9R1A7); assay: Rat pregnane X receptor (rPXR) activation by small molecules, qHTS assay (AID 1346983); conditions: rPXR luciferase reporter cells, One-Glo luminescence, 24 h; max activation: stronger effect = higher value; further: nearly all actives have a fitted effect of over 20% in size
Method in brief: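 Cell-based rPXR activation assay: rPXR cells, 2,000 per well, rested 5hr at 37 C, then exposed to compounds in DMSO for 24 hr at 37 C. Luciferase activity read by One-Glo luminescence after 30 min at room temperature.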

[10] = molecular target: Cytochrome P450 3A4 (Homo sapiens) (UniProt P08684); assay: Cytochrome P450 Family 3 Subfamily A Member 4 (CYP3A4) small molecule antagonists: luciferase reporter qHTS assay (AID 1671201); further: nearly all actives have a fitted effect of over 50% in size; further: potency means the concentration at half of the fitted maximal effect
Method in brief: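 Recombinant human CYP3A4 converts a proluciferin substrate to luciferin over 1 h at room temperature after NADPH regeneration solution is added (compound preincubated 10 min); detection reagent stops reaction, luminescence read 20 min later as relative units.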

[11] = molecular target: Nuclear receptor subfamily 1 group I member 2 (Homo sapiens) (UniProt O75469); assay: CYP3A4 induction through human pregnane X receptor (PXR) by small molecules, qHTS assay (AID 1346984); further: nearly all actives have a fitted effect of over 40% in size
Method in brief: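 After 24 h at 37C with compound, DPX-2 cells (HepG2, co-transfected PXR response element and CYP3A4 promoter-luciferase) got 3uM final P450-Glo Luciferin-IPA for 3 h; One-Glo luminescence followed.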

[12] = molecular target: Nuclear receptor subfamily 1 group I member 2 (Homo sapiens) (UniProt O75469); assay: Human pregnane X receptor (PXR) activation by small molecules, qHTS assay (AID 1346985); further: nearly all actives have a fitted effect of over 40% in size; further: potency means the concentration at half of the fitted maximal effect
Method in brief: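 DPX-2 cells (HepG2 co-transfected with a PXR response element and a CYP3A4-promoter luciferase construct) were seeded at 2,000 per well, rested 5 hr at 37C, then exposed to DMSO-dissolved compounds for 24 hr. Activation was read as luciferase luminescence.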

[13] = molecular target: Cytochrome P450 2D6 (Homo sapiens) (UniProt P10635); assay: Cytochrome P450 Family 2 Subfamily D Member 6 (CYP2D6) small molecule antagonists: luciferase reporter qHTS assay (AID 1671196)
Method in brief: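 Chemicals tested for interference with CYP2D6 activity; proluciferin substrate, NADPH regeneration, 1 h at room temperature, luminescent detection.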

[14] = molecular target: Nuclear receptor subfamily 1 group I member 2 (Homo sapiens) (UniProt O75469); assay: Human pregnane X receptor (PXR) small molecule agonists, qHTS assay (AID 1346982); further: nearly all actives have a fitted effect of over 35% in size; further: potency means the concentration at half of the fitted maximal effect
Method in brief: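 Stable HepG2 line reporting PXR-mediated CYP3A4 expression via luciferase. Treatment: 24 hr with compounds in DMSO at 37 C. Detection: ONE-Glo luminescence.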
On the % scale 0 is the no-effect control and ±100 the full control effect.

Chain of Cytochrome P450 1A2 (Homo sapiens) (P05177 whole entry, looked up): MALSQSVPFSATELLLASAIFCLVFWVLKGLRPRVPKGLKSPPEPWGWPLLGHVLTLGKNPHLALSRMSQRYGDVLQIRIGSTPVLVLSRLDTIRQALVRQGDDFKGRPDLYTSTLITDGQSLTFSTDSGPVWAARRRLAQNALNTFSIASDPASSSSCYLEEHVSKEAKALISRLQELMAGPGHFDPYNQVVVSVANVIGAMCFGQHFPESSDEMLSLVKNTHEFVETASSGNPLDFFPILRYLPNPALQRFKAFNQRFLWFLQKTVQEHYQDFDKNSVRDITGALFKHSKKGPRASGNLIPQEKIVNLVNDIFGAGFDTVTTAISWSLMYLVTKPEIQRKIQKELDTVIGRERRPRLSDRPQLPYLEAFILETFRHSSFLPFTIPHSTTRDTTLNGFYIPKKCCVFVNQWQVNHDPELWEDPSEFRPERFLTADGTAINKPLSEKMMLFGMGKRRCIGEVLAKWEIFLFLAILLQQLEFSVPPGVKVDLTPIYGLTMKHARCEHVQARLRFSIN
Chain of Cytochrome P450 3A4 (Homo sapiens) (P08684 whole entry, looked up): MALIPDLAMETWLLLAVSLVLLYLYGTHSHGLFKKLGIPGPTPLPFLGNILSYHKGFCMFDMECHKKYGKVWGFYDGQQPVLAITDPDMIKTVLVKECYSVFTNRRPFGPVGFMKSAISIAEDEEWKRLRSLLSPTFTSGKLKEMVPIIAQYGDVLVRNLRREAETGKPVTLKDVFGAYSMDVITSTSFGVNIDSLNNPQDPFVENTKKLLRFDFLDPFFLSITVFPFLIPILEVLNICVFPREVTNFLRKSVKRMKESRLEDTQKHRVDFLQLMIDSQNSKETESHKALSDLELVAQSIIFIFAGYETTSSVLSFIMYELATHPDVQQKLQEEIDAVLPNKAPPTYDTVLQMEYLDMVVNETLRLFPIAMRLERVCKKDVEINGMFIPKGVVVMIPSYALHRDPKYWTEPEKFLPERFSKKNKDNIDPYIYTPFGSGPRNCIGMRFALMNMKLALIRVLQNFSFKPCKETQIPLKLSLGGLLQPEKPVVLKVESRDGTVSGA
Chain of Cytochrome P450 2C9 (Homo sapiens) (P11712 whole entry, looked up): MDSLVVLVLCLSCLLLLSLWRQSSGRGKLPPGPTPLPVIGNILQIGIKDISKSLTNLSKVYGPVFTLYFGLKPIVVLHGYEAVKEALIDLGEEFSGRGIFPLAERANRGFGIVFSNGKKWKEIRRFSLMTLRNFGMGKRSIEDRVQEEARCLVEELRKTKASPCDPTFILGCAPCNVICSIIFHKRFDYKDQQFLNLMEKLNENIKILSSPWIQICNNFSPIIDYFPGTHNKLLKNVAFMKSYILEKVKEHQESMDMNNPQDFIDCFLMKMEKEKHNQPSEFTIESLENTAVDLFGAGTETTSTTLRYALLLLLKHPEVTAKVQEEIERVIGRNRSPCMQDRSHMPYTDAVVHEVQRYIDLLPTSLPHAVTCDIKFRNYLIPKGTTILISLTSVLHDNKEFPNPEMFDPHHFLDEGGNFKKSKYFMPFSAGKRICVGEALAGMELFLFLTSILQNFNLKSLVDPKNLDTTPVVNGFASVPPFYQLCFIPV
Chain of Voltage-gated inwardly rectifying potassium channel KCNH2 (Homo sapiens) (Q12809 whole entry, looked up): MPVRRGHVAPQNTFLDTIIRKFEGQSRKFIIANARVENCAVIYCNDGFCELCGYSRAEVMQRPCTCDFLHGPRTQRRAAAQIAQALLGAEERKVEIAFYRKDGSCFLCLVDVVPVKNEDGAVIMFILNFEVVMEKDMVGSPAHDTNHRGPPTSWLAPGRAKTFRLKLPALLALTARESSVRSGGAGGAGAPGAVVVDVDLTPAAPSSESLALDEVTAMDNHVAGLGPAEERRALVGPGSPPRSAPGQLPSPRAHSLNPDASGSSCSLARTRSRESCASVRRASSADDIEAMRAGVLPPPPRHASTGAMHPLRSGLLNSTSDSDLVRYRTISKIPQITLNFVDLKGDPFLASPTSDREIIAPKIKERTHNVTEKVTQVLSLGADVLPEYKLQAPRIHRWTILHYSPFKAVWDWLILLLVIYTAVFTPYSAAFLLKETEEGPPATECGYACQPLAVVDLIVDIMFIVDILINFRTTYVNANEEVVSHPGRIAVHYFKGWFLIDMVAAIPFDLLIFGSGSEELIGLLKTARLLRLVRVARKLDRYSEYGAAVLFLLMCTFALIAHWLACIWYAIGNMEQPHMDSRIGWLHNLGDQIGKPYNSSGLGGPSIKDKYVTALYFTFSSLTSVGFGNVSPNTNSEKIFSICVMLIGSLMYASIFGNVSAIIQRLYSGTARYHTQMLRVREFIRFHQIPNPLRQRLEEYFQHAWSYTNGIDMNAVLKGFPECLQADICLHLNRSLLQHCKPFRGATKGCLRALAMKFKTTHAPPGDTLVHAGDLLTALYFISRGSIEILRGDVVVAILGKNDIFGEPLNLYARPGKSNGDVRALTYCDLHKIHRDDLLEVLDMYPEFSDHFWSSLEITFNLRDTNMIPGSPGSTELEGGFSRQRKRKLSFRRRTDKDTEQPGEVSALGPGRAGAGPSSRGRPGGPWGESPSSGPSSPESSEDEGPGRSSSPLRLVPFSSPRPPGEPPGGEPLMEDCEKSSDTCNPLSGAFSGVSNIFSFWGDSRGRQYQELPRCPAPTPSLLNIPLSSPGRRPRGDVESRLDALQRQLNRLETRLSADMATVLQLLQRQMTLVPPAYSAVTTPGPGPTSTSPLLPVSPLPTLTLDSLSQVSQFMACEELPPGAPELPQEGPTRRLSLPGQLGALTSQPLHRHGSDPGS
Chain of Nuclear receptor subfamily 1 group I member 2 (Homo sapiens) (O75469 whole entry, looked up): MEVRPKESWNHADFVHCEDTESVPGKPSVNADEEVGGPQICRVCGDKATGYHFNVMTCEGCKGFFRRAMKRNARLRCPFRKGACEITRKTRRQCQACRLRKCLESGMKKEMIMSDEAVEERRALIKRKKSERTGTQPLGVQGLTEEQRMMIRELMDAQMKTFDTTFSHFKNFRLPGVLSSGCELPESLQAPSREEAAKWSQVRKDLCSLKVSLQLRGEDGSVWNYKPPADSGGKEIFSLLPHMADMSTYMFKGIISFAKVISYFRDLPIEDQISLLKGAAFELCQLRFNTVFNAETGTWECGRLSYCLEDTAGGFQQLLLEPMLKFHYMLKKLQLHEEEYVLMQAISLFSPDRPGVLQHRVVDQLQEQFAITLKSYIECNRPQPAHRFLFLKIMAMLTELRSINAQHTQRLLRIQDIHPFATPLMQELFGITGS
Chain of Cytochrome P450 2D6 (Homo sapiens) (P10635 whole entry, looked up): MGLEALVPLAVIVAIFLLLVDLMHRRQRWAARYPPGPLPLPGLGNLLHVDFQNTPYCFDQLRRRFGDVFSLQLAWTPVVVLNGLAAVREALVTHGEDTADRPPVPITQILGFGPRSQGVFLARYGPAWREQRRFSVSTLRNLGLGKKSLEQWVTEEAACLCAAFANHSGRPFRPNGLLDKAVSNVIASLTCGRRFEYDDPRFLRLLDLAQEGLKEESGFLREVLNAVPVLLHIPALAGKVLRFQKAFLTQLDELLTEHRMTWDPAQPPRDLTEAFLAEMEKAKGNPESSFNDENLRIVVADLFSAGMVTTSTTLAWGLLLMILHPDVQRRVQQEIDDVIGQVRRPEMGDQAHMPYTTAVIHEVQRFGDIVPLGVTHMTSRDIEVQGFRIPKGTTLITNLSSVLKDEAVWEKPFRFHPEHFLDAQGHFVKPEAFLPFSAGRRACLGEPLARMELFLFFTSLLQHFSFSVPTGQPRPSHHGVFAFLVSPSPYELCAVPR
Chain of Nuclear receptor subfamily 1 group I member 2 (Rattus norvegicus) (Q9R1A7 whole entry, looked up): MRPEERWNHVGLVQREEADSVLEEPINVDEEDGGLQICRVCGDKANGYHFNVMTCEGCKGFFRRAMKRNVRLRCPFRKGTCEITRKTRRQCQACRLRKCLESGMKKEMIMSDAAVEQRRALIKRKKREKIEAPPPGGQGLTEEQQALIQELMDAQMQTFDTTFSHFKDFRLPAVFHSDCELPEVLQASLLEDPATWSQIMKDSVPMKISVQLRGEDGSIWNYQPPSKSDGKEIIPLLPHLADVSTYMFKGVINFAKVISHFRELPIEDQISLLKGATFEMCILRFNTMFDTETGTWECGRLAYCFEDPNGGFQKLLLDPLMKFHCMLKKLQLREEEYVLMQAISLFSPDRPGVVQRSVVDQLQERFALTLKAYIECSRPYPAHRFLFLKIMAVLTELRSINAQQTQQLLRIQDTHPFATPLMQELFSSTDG
Chain of Cytochrome P450 2C19 (Homo sapiens) (P33261 whole entry, looked up): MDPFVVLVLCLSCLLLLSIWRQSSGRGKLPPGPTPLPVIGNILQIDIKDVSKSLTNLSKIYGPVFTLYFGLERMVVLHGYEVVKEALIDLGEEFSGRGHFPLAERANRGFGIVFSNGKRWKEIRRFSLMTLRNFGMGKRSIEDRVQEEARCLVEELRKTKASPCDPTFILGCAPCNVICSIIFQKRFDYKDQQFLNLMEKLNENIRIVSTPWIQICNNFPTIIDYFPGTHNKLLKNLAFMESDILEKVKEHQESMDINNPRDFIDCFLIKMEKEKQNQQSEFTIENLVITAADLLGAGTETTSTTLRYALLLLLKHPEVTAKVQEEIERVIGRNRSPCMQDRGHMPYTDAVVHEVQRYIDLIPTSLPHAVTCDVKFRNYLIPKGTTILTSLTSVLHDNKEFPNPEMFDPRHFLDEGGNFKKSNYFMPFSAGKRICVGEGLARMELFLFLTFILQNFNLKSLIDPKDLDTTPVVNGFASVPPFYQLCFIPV

CC(C)(C)C1(CCc2ccc(Cl)cc2)CO1 (stereo not drawn)
inactive: Potency [1] | Potency [2] | outcome [3] | Potency [4]
active: Potency [5] 1.26 µM | Potency [6] 17.8 µM | Potency [7] 20 µM | Potency [8] 24.5 µM

Nc1ccn([C@H]2CS[C@@H](CO)O2)c(=O)n1
inactive: Potency [1] | Potency [2] | outcome [3] | max activation [9] -3.24% and -0.136% | Potency [5] | Potency [6] | Potency [7] | Potency [8] | Potency [10]

C[C@@H]1[C@H](O)[C@@H](C)/C=C/C=C\C=C\C=C\C=C\C=C\C=C\[C@H](O[C@@H]2O[C@H](C)[C@@H](O)[C@H](N)[C@@H]2O)C[C@@H]2O[C@](O)(C[C@@H](O)C[C@@H](O)[C@H](O)CC[C@@H](O)C[C@@H](O)CC(=O)O[C@H]1C)C[C@H](O)[C@H]2C(=O)O (stereo in doubt)
inactive: Potency [1] | outcome [3] | max activation [9] 1.92% | Potency [11] | Potency [12] | Potency [13] | Potency [6] | Potency [8] | Potency [10]
active: Potency [2] 61.1 µM | Potency [4] 48.6 µM

CCCCCCC(O)CCCCCCCCCCC(=O)OC (stereo not drawn)
active: Potency [6] 35.6 µM
inactive: Potency [1] | Potency [2] | outcome [3] | Potency [4] | Potency [14] | Potency [5] | Potency [7] | Potency [8] | Potency [10]

COc1ccc(/C=C/C(=O)c2ccc(OC)cc2OC)cc1
inactive: outcome [3] | Potency [4] | Potency [11] | Potency [8]
active: Potency [1] 10.6 µM | Potency [14] 29.8 µM | Potency [12] 22.4 µM | Potency [5] 3.89 µM | Potency [6] 6.92 µM | Potency [7] 4.56 µM

O=C(O)/C=C/c1ccc(O)c(O)c1
inactive: Potency [1] | Potency [2] | outcome [3] | Potency [4] | Potency [14] | Potency [13] | Potency [6] | Potency [7] | Potency [8] | Potency [10]

Cc1cc([N+](=O)[O-])ccc1N
active: Potency [2] 53.8 µM | Potency [4] 33.9 µM | Potency [5] 35.1 µM | Potency [6] 39.4 µM | Potency [7] 3.51 µM
inactive: outcome [3] | Potency [8] | Potency [10]

O=C1c2ccccc2C(=O)c2c(O)ccc(O)c21
active: Potency [14] 4.86 µM | Potency [7] 3.17 µM
inactive: Potency [1] | Potency [2] | outcome [3] | Potency [4] | Potency [5] | Potency [6] | Potency [8] | Potency [10]

CCCCCCCCCCCCCCCCCC(=O)OCC(CC)CCCC (stereo not drawn)
inactive: Potency [1] | Potency [2] | outcome [3] | Potency [4] | Potency [14] | Potency [5] | Potency [6] | Potency [8]

Oc1ccc2c(c1)Cc1ccccc1-2
inactive: Potency [1] | outcome [3] | Potency [4] | Potency [13] | Potency [8] | Potency [10]
active: Potency [14] 30.6 µM | Potency [5] 28.3 µM | Potency [6] 35.6 µM | Potency [7] 3.56 µM

COC1CCC=CO1 (stereo not drawn)
inactive: Potency [1] | Potency [2] | outcome [3] | Potency [4] | Potency [6] | Potency [7] | Potency [8] | Potency [10]

Cc1ccc(Nc2c(F)cccc2Cl)c(CC(=O)O)c1
inactive: Potency [1] | Potency [2] | outcome [3] | Potency [8]
active: Potency [6] 17.4 µM | Potency [7] 12.3 µM

Cc1ccc2c(c1)CCCN2
inactive: Potency [1] | Potency [2] | outcome [3] | Potency [4] | Potency [8]
active: Potency [5] 39.9 µM | Potency [6] 39.9 µM | Potency [7] 3.17 µM

CCCCCCCC/C=C\CCCCCCCC(=O)OCCO
active: Potency [5] 52.9 µM | Potency [6] 18.8 µM | Potency [10] 13.3 µM
inactive: Potency [1] | Potency [2] | outcome [3] | Potency [4] | Potency [8]

CC12CC3CC(C)(C1)CC(N)(C3)C2
inactive: Potency [1] | Potency [2] | outcome [3] | Potency [4] | Potency [14] | Potency [5] | Potency [7] | Potency [8]

Cc1ccc(Cl)cc1N
inactive: Potency [1] | outcome [3] | Potency [4] | Potency [8]
active: Potency [14] 55.5 µM | Potency [5] 36.2 µM | Potency [7] 10.2 µM

CC(C)COC(=O)COc1cc(Cl)c(Cl)cc1Cl
active: Potency [5] 8.91 µM | Potency [6] 35.5 µM | Potency [7] 31.6 µM
inactive: Potency [1] | Potency [2] | outcome [3] | Potency [4]

O=C(c1ccccc1)c1ccc(O)cc1
inactive: Potency [1] | outcome [3] | Potency [4] | Potency [6] | Potency [8] | Potency [10]
active: Potency [14] 61.8 µM | Potency [5] 40.4 µM | Potency [7] 32.1 µM

CC[C@H]1OC(=O)[C@H](C)[C@@H](O[C@H]2C[C@@](C)(OC)[C@@H](O)[C@H](C)O2)[C@H](C)[C@@H](O[C@@H]2O[C@H](C)C[C@H](N(C)C)[C@H]2O)[C@](C)(O)C[C@@H](C)/C(=N\OCOCCOC)[C@H](C)[C@@H](O)[C@]1(C)O
inactive: Potency [1] | outcome [3] | max activation [9] 0.558% | Potency [11] | Potency [12] | Potency [13] | Potency [5] | Potency [6] | Potency [7] | Potency [8]
active: Potency [2] 28.6 µM | Potency [4] 25.5 µM | Potency [10] 3.33 µM
